# Reference: the supplement of paper PMC3334620
# Whole data set: some 33,000 sequences, median “E-score (-0.5 to 0.5)” near -0.043, cut for the highest 2% near 0.37. The full list was thinned out, with the highest values kept by preference.
# Target: T1, Upc2 (UniProt Q12151)
# T1 sequence: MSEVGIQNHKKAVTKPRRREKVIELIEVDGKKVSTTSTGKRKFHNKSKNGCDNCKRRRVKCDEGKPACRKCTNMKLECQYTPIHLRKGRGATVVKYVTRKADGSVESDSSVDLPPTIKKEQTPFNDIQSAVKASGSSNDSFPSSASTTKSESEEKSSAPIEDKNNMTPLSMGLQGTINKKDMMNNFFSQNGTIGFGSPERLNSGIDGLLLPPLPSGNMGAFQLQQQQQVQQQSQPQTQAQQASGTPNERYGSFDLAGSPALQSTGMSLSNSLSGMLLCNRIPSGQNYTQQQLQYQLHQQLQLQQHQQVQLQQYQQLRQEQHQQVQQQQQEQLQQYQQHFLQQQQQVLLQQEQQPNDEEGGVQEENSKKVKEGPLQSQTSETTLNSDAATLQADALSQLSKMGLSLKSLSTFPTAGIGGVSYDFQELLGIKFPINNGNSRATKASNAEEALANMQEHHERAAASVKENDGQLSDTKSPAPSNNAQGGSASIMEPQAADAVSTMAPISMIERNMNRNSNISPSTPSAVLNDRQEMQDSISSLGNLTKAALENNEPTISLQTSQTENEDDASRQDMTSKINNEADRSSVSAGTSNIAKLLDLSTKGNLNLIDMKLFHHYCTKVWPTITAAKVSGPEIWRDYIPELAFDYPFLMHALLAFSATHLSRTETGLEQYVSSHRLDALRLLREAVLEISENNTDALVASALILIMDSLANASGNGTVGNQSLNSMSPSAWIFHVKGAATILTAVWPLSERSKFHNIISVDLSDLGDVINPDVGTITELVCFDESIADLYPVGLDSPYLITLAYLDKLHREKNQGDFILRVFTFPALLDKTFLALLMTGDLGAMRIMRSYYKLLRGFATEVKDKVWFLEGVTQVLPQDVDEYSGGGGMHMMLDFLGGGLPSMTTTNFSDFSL
# Test: PBM E-score (8-mer binding enrichment) (E-score (-0.5 to 0.5)); higher = stronger / more preferred TF binding
# Settings: protein concentration: 200 nM; construct: GST-full length
# Outline: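 PURExpress in vitro transcription/translation supplied GST-tagged yeast transcription factors, either full-length or DNA-binding domain. Applied at about 100-200 nM to universal all-10-mer Agilent arrays double-stranded by primer extension, the bound protein was detected with fluorescent anti-GST. E-scores, modified Wilcoxon-Mann-Whitney statistics, were given by the Universal PBM Analysis Suite to ungapped eight-base words pooled with their reverse complements after masliner normalisation.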
row,Sequence,PBM E-score
1,GGGAACGA,0.466
2,CTAGTGAA,-0.126
3,ATAATTGC,-0.037
4,CTAAGCTC,-0.201
5,AGGTTCAA,-0.0255
6,AGACGATA,0.138
7,AACGACTG,0.389
8,ACGTTAAA,0.269
9,CGCATACG,0.439
10,GAAACGGC,0.187
11,CTAACCGC,0.0621
12,AGTTTGGA,-0.014
13,CACGACTG,0.0762
14,CTTACGAC,0.406
15,CGCTATAC,0.392
16,ATCGTTCG,0.384
17,ATTTACGA,0.45
18,ACGAGAGA,0.343
19,CAGGACTC,-0.0969
20,CGACGACG,0.0684
21,TGACGACA,0.0658
22,CGTTAACC,0.348
23,ACGAGATA,0.355
24,CTTTCTCA,0.0661
25,AACGAACG,0.419

row,Sequence,PBM E-score
1,ACACGACA,0.221
2,CCGAGGGC,0.094
3,ACACGAGG,0.248
4,AGAGTGGG,0.0465
5,CTACGGAC,-0.0487
6,ACGAGTTC,0.342
7,GCTGGACC,-0.0565
8,CGTCGTAG,0.37
9,GGCGTAAC,0.0403
10,CACGAGCA,-0.0761
11,GCACGAAA,0.127
12,CGTATGCA,0.377
13,GCACGAAC,0.25
14,TTCGAGAA,0.109
15,AAAGAGGT,-0.182
16,ATCGTATG,0.455
17,AGAGTAAT,-6e-05
18,AACGAAAG,0.383
19,AACCTCGC,0.0636
20,GGAGTCCC,-0.172
21,ATTTTACG,0.394
22,CGACTGAA,0.184
23,GCGTTCCA,0.11
24,AGTACCCC,-0.00507
25,CCCGTTCC,0.327

row,Sequence,PBM E-score
1,GGTACTAC,0.0298
2,TAATTACA,-0.0323
3,GTATCGTA,0.423
4,CTAATGTC,-0.171
5,CATTCGTC,0.0696
6,AGGATGGG,0.00396
7,ATGTGAAC,0.00151
8,ACGACTCG,0.381
9,GTACTCTA,-0.0205
10,TCAAACGA,0.471
11,ATGCTTAC,-0.0957
12,GCCTCGAA,0.00343
13,ATACGGGC,0.426
14,CCTCCTCC,-0.105
15,AACGATGC,0.352
16,AGAAGTTG,0.0297
17,CTATAATA,-0.055
18,ATGTCCTA,0.0227
19,ACTGCAGG,-0.156
20,ATACGATC,0.465
21,GCCAAACA,-0.0676
22,AATCGATT,0.128
23,AGCTGTAT,-0.0312
24,ACGAGAAC,0.375
25,CTACGGTC,0.109

row,Sequence,PBM E-score
1,ACTTGGCC,-0.0135
2,CCTATACA,0.151
3,AACGAAGG,0.401
4,GCTCGTCC,-0.249
5,GGGAGCAA,-0.11
6,AAATAGAA,-0.0216
7,ACGGTACG,0.408
8,GGCTGATA,-0.0951
9,CTCGTAGA,0.404
10,CATTTTTC,0.0327
11,CGTCGGGC,-0.231
12,ACTTACGG,0.194
13,GACGAACA,0.0681
14,AAATCGTA,0.383
15,AAACGACA,0.479
16,CTGCTACC,-0.161
17,CACATACC,-0.12
18,CATACAAA,0.114
19,GGCAGAGA,-0.14
20,ACTTCGTA,0.429
21,AGCTTGAT,-0.129
22,AGACGATG,0.0313
23,GCGTACCC,0.244
24,CGTAAAGC,0.403
25,GATTCGTA,0.438

row,Sequence,PBM E-score
1,ATAGATTC,-0.12
2,ATACGGTC,0.418
3,ATCTGTTC,0.0527
4,GCTTCGTA,0.449
5,CCACGAGA,-0.277
6,CCCGTACC,0.383
7,CACCAATC,-0.249
8,CTCTTGCC,-0.16
9,TACGTATA,0.423
10,ATGTGAAT,0.12
11,AACAGGTC,0.056
12,AACGCTGA,0.0761
13,CGCTAGAC,-0.0752
14,CACGGCTC,-0.128
15,GACGAAGC,0.00181
16,ATATGAAG,-0.19
17,GGTTCAGA,-0.186
18,ACACGGGA,-0.129
19,AGCGTTTC,0.0667
20,AATAAACG,0.429
21,AAGGACGT,0.0675
22,CTGCTCAC,0.00302
23,GCCGTTAA,0.292
24,ACCGGTTA,0.118
25,TGGCGTAA,0.0743

row,Sequence,PBM E-score
1,ACTCTACT,0.0626
2,GCTTCGGA,0.102
3,ACCGAGAT,0.126
4,AAGTATAT,0.104
5,CGCAGTCA,-0.228
6,GCGTTCCC,0.0703
7,TCACGAAA,-0.0654
8,AAGTACGA,0.407
9,ACGTATCG,0.22
10,GGATCTTA,0.146
11,ATCTAATC,-0.0686
12,CCTACGCA,-0.196
13,CTCTCTTC,-0.29
14,ACCAAACC,-0.0475
15,TAGGCAAA,-0.108
16,CGGAACGA,0.468
17,CATCGTAG,0.295
18,CCAGGATA,0.0403
19,ACTACGAC,0.272
20,AATGGAGT,-0.266
21,CCGTTTTA,0.118
22,AGAGTGCC,-0.209
23,CCACGTTA,0.136
24,CACGAGGA,0.0675
25,ACAATATC,0.125

row,Sequence,PBM E-score
1,CCGCATAA,0.121
2,ATCTAGCA,-0.206
3,GTTTCACA,0.00208
4,GTAAACGA,0.491
5,GGAACTGA,-0.0729
6,GGAACGTA,0.282
7,CAGAGAGC,-0.203
8,CGGGTATC,0.135
9,TCCTCAAA,-0.24
10,CCATCGAC,-0.247
11,AGTTACGG,0.0766
12,ATCTGTAA,-0.0759
13,GGCGGGTA,-0.00895
14,CCGAGCCA,-0.0165
15,AAAACTAC,0.137
16,CCCATACG,0.407
17,AACGACGA,0.454
18,CGCGTTTC,0.0838
19,CCTGCTTC,-0.109
20,CATTCGTA,0.416
21,ATCAGACG,0.0965
22,AGTACACA,0.143
